Unmarked numbers belong to inactive results. Inconclusive results are not listed. For some assays here: Potency and affinity values are given separately. The source made the active and inactive calls. Unless noted, no rule for the calls is given here.

Usually inhibition stands for the relative decrease from the control value, in per cent. The AC50 is the concentration at which the activity in the assay is half-maximal. As a reminder, the IC50 is the concentration that inhibits the measured activity by half.

Assay [1] is described as follows: antimalarial activity against Dd2 strain (AID 2302;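 active = growth inhibition above 50% at the single 2 µM test dose, taken to imply half-maximal potency below 2 µM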;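 also: 0% = DMSO untreated growth and 100% = chloroquine plus artemisinin killed control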). To be noted: P. falciparum Dd2 in RBCs, LDH growth readout, 72 h; at 2 µM; hits give high values.
The nature of assay [2]: human hepatoma cell viability loss – ATP luminescence, cytotoxicity control for P. falciparum antimalarial project, primary screen (AID 2303;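 active = inhibition above 50%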;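 also: 0% = DMSO wells and 100% = digitonin-killed cells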). To be noted: HepG2 viability, 24-48 h, at 10 µM, hits give high values.
The target in assay [3] is L-lactate dehydrogenase (Plasmodium falciparum (isolate CDC / Honduras)) (UniProt Q27743). Description: PfLDH activity inhibition – cell lysate, 3D7 strain, counter-screen for P. falciparum growth inhibition project (AID 2304).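 Also: 0% = vehicle and 100% = reference inhibitor.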 The note with it: P. falciparum 3D7 crude extract, LDH APAD/NBT absorbance; at 2 µM; hits give high values. On the technique in general: Counterscreens check selectivity or assay interference.

The nature of assay [4]: inhibition of 3D7 malaria parasite growth – strain 3D7 (AID 2306).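 Also: 0% = DMSO wells and 100% = chloroquine plus artemisinin control wells.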 To be noted: P. falciparum 3D7 erythrocytic growth, LDH absorbance, 72 h; at 2 µM; hits give high values.
The target in assay [5] is Calcium-dependent protein kinase 1 (Plasmodium falciparum (isolate 3D7)) (UniProt P62344). Description: PfCDPK1 kinase inhibitors, biochemical, TCAMS library (AID 1159585; cut-off not given, nearly all actives have IC50 up to about 0.98 µM;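 also: inhibitors leave more ATP so luminescence rises with inhibition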). To be noted: recombinant PfCDPK1, Kinase-Glo ATP depletion luminescence.
Assay [6] addresses Protein kinase 7 (PK7), Plasmodium falciparum 3D7 (PF3D7_0213400) (UniProt Q7YTF7). Description: inhibition of Plasmodium PK7 catalytic activity – biochemical, TCAMS antimalarial set, Kinase-Glo luminescence (AID 1159587). To be noted: recombinant PfPK7, Kinase-Glo ATP depletion luminescence. Background: Kinase-Glo reads ATP consumption through a luciferase reaction.
Assay [7] concerns the target Calcium-dependent protein kinase 4 (Plasmodium falciparum (isolate 3D7)) (UniProt Q8IBS5). Description: PfCDPK4 kinase inhibitors, biochemical, TCAMS library (AID 1159588; cut-off not given, nearly all actives have IC50 up to about 0.91 µM). To be noted: recombinant PfCDPK4, Kinase-Glo ATP depletion luminescence.
The target of assay [8] is Plasmodium falciparum protein kinase 6 (PK6, PF3D7_1337100) (UniProt Q8IDW1). Description: PfPK6 kinase inhibitors, biochemical, TCAMS library (AID 1159586). The note with it: recombinant PfPK6, Kinase-Glo ATP depletion luminescence.
The nature of assay [9]: viability loss in pontine glioma line – cell-based, SU-DIPG-XIII, MIPE4.0, CellTiter-Glo, qHTS, dose response (AID 1347061; cut-off not given, nearly all actives have AC50 up to about 37 µM;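 also: cells exposed to compound for 48 hours before readout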). The note with it: CellTiter-Glo ATP luminescence. A general note: ATP-based viability assays read luminescence as a measure of living cells.
Assay [10] in a line: viability loss in pontine glioma line – cell-based, JHH-DIPG-1, MIPE4.0, CellTiter-Glo, qHTS, dose response (AID 1347062; cut-off not given, nearly all actives have AC50 up to about 27 µM;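 also: cells exposed to compound for two days before readout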). The note with it: JHH-DIPG-1 viability, CellTiter-Glo ATP luminescence.
Assay [11] can be described thus: viability loss in pontine glioma line – cell-based, SU-DIPG-IV, MIPE4.0, CellTiter-Glo, qHTS, dose response (AID 1347063; cut-off not given, nearly all actives have AC50 up to about 30 µM;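 also: compound exposure lasted 48 hours before the viability readout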). The note with it: CellTiter-Glo ATP luminescence.
Assay [12] can be described thus: viability loss in pontine glioma line – cell-based, SU-DIPG-XIII, MIPE5.0, CellTiter-Glo, qHTS, dose response (AID 1347064; cut-off not given, nearly all actives have AC50 up to about 23 µM;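 also: cells exposed to compound for 48 hours before the viability read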). To be noted: CellTiter-Glo ATP luminescence.
A short description of assay [13]: growth inhibition of DIPG cells – cell-based, MIPE5.0 library, qHTS (AID 1347068; cut-off not given, nearly all actives have IC50 up to about 30 µM;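 also: cells exposed to compound for 48 hours before viability readout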). To be noted: SU-DIPG-XXV viability.

Sequence of L-lactate dehydrogenase (Plasmodium falciparum (isolate CDC / Honduras)) (Q27743 whole entry, looked up): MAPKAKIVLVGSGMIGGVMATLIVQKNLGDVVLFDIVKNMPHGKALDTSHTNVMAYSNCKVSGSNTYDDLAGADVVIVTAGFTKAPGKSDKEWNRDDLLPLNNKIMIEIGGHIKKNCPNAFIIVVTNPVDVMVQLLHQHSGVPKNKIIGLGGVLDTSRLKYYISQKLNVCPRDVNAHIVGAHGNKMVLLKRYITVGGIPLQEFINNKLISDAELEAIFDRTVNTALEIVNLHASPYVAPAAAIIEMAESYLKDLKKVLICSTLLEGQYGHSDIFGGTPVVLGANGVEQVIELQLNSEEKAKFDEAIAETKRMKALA
Sequence of Protein kinase 7 (PK7), Plasmodium falciparum 3D7 (PF3D7_0213400) (Q7YTF7 1-343): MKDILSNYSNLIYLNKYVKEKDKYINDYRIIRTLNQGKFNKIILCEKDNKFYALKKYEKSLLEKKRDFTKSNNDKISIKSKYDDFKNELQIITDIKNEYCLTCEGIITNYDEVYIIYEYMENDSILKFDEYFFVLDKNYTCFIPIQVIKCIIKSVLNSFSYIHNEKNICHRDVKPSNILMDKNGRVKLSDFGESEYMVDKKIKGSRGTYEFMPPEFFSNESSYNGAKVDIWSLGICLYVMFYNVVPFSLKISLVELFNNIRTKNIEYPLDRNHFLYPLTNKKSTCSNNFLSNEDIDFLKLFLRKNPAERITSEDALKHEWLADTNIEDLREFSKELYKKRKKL
Sequence of Calcium-dependent protein kinase 4 (Plasmodium falciparum (isolate 3D7)) (Q8IBS5 whole entry, looked up): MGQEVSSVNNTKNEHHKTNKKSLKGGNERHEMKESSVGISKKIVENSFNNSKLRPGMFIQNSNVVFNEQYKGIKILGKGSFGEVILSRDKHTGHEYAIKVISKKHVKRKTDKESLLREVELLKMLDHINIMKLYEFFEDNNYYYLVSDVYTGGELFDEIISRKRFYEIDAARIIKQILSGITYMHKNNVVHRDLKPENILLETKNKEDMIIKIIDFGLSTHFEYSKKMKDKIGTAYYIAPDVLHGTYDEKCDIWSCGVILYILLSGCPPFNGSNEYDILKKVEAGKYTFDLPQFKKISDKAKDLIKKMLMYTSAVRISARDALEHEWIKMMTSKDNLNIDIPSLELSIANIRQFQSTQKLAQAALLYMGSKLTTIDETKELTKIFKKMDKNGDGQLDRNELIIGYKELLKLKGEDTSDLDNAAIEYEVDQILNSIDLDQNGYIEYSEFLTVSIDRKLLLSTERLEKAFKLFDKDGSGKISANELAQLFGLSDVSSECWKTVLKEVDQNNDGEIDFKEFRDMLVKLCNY
Sequence of Plasmodium falciparum protein kinase 6 (PK6, PF3D7_1337100) (Q8IDW1 1-305): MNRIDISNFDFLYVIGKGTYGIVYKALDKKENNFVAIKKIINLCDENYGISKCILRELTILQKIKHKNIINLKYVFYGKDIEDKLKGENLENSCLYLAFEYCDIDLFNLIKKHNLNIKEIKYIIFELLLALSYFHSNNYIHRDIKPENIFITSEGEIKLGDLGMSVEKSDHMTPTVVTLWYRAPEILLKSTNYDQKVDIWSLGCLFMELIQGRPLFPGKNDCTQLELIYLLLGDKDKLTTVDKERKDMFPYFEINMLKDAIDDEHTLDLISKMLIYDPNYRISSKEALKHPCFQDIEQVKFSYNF
Sequence of Calcium-dependent protein kinase 1 (Plasmodium falciparum (isolate 3D7)) (P62344 whole entry, looked up): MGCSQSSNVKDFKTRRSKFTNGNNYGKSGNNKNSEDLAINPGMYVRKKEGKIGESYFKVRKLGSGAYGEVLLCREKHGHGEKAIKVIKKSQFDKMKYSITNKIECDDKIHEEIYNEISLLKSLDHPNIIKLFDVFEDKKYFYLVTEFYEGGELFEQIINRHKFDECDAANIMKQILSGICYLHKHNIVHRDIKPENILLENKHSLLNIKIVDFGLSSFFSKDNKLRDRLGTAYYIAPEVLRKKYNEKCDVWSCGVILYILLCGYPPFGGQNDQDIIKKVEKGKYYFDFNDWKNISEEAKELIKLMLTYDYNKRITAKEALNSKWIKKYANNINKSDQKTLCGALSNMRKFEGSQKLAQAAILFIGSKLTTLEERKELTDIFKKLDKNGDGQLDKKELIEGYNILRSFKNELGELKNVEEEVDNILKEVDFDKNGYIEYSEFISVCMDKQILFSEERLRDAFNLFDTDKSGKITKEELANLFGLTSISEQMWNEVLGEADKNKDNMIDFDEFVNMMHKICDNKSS

Consider `N=C(N)c1ccc(Nc2nc(Nc3ccc(-c4ccccc4)cc3)ncc2[N+](=O)[O-])cc1`, for which the results for the growth inhibition in assay [1] and in assay [4] were 35% and 99% (active), respectively. In addition, the inhibition in assay [2] is 11%; in assay [3] it was -3%. Moreover, the outcome in [5], in assay [6] and in assay [7] was inactive.

As to `CN(c1ccc2c(c1)nc(NCc1ccc(F)cc1)n2C)c1ccnc(Nc2ccc(CS(C)(=O)=O)cc2)n1`, the growth inhibition was 79% (active) in assay [1] and 97% (active) in [4]. The inhibition is 48% in [2] and 7% in assay [3]. The outcome in [5], in assay [6] and in [7] was inactive.

For the molecule `Oc1cc(-c2nc(-c3ccccc3)[nH]c2-c2ccncc2)ccc1Cl`, the growth inhibition in assay [1] is 91% (active); in assay [4] it was 96% (active). Further, the inhibition in [2] was 64% (active); in [3] it was -6%. Further, the result in assay [8], in assay [6] and in assay [7] was inactive. Moreover, the concentration at half-maximal activity (AC50) in [9] is 16.6 µM (active); in assay [10], 13.2 µM (active); in assay [11] it was 2.35 µM (active); in assay [12] it was 9.34 µM (active). Moreover, the IC50 in [13] is 23.5 µM (active).

For `CN(C)CCNCc1nc(-c2ccc3c(Nc4ccc(Oc5ccccc5)cc4)ccnc3c2)cs1`, the values for the growth inhibition in assay [1] and in assay [4] were 100% (active) and 101% (active), respectively. Further, the inhibition in [2] was 8%; in [3] it was 6%. For the same molecule, the outcome in assay [8], in assay [6] and in [7] was inactive.

Turning to `CCN(CC)CCNC(=O)c1ccc(Nc2ncc([N+](=O)[O-])c(Nc3ccccc3OC)n2)cc1`, the growth inhibition is 58% (active) in [1] and 97% (active) in assay [4]. Moreover, the inhibition in [2] is 59% (active); in [3], -6%. Besides, the result in [5], in [6] and in assay [7] was inactive.

`CC(=O)c1ccc(NC(=O)Nc2ccc(N(C)c3ccnc(Nc4cccc(CS(C)(=O)=O)c4)n3)cc2)cc1`: the growth inhibition was 98% (active) in [1] and 100% (active) in assay [4]. Also, the values for the inhibition in assay [2] and in assay [3] were 86% (active) and -1%, respectively. Besides, the result in assay [5], in assay [6] and in [7] was inactive.

Turning to `CN(c1ccc(NC(=O)Nc2cc(C(C)(C)C)on2)cc1)c1ccnc(NCCN2CCOCC2)n1`, the results for the growth inhibition in [1] and in [4] were 18% and 95% (active), respectively. The inhibition in assay [2] was 51% (active); in assay [3], -5%. Further, the result in [5], in assay [6] and in assay [7] was inactive.

Consider `Cn1nc(-c2ccc(NC(=O)Nc3ccc4ccccc4c3)c(F)c2)c2cnc(NCCN3CCOCC3)nc21`, for which the values for the growth inhibition in [1] and in [4] were 3% and 93% (active), respectively. Moreover, the inhibition is 62% (active) in assay [2] and 1% in assay [3]. Further, the outcome in assay [5], in assay [6] and in assay [7] was inactive.

As to `COc1c(CN2CCOCC2)cccc1-c1cc2c(-c3ccc(C(=O)O)c(C(C)C)c3)ccnc2[nH]1`, the figures for the growth inhibition in assay [1] and in assay [4] were 90% (active) and 98% (active), respectively. Also, the inhibition in assay [2] is 44%; in assay [3], -3%. The result in [5], in assay [6] and in [7] was inactive.

With `O=C(NCCN1CCCC1)c1cccc(Nc2nccc(Nc3ccc(Oc4ccccc4)cc3)n2)c1`, the values for the growth inhibition in [1] and in assay [4] were 18% and 100% (active), respectively. For the same molecule, the inhibition was 33% in assay [2] and -3% in assay [3]. For the same molecule, the outcome in assay [8], in [6] and in [7] was inactive.

As to `CN(C)Cc1ccc(-c2ccc3c(Nc4ccc(Cl)cc4F)ccnc3c2)o1`, the growth inhibition is 99% (active) in assay [1] and 100% (active) in assay [4]. Also, the inhibition in [2] was 13%; in [3], -3%. Further, the result in [8], in [6] and in assay [7] was inactive.

Regarding `CCOC(=O)c1cccc(NC(=O)Nc2cccc(-c3ncc(OCCCN)c4c3nc(-c3nonc3N)n4CC)c2)c1`, the growth inhibition in assay [1] was 98% (active); in assay [4] it was 100% (active). The inhibition in [2] is 16%; in [3], 2%. The result in assay [8], in assay [6] and in [7] was inactive.

In the case of `Oc1cc(Nc2ccnc3cc(I)ccc23)c(F)cc1Cl`, the growth inhibition in [1] is 77% (active); in [4], 92% (active). The inhibition in assay [2] and in assay [3] was -3% throughout. Further, the outcome in assay [8], in assay [6] and in assay [7] was inactive.

Consider `CS(=O)(=O)c1cccc(-c2cnc3[nH]cc(-c4cccc(CCN)c4)c3c2)c1`, for which the figures for the growth inhibition in assay [1] and in assay [4] were 74% (active) and 99% (active), respectively. For the same molecule, the inhibition was -12% in assay [2] and -5% in assay [3]. In addition, the outcome in [8], in [6] and in assay [7] was inactive.

As to `CCn1c(-c2nc(-c3ccnc(N4CCN(C)CC4)c3)cnc2N)nc2cc(S(C)(=O)=O)ccc21`, the growth inhibition in assay [1] is 76% (active); in [4], 101% (active). Moreover, the inhibition in assay [2] is 44%; in [3] it was -1%. Moreover, the outcome in assay [8], in assay [6] and in assay [7] was inactive.

`CC(C)(CNCCOc1ccc(Cl)cc1)c1nc(-c2ccc(Cl)c(O)c2)c(-c2ccnc(N)n2)[nH]1`: the values for the growth inhibition in [1] and in [4] were 19% and 97% (active), respectively. The inhibition in [2] was 45%; in [3], -6%. The outcome in [8], in [6] and in assay [7] was inactive.

Take `CN1CCC=C(C(=O)NCC(C)(C)c2nc(-c3ccc(Cl)c(O)c3)c(-c3ccncc3)[nH]2)C1`: the growth inhibition in assay [1] and in assay [4] was 96% (active) in each case. Further, the inhibition is 39% in assay [2] and -1% in [3]. Besides, the outcome in [8], in [6] and in assay [7] was inactive.

Turning to `CC(C)(CNCc1ccc(OC(F)(F)F)cc1)c1nc(-c2ccc(Cl)c(O)c2)c(-c2ccncc2)[nH]1`, the growth inhibition was 99% (active) in [1] and 102% (active) in assay [4]. Besides, the inhibition is 38% in assay [2] and -2% in assay [3]. In addition, the outcome in [8], in assay [6] and in assay [7] was inactive.

On to `COc1ccc2nc(-c3cc(-c4ccc(NC(C)=O)cc4)cnc3N)[nH]c2c1`, for which the values for the growth inhibition in [1] and in [4] were 73% (active) and 93% (active), respectively. In addition, the inhibition in assay [2] is 55% (active); in [3], -1%. The outcome in [8], in assay [6] and in assay [7] was inactive.

Consider `CC(C)(CNC(=O)C1CCN(Cc2ccc(Cl)cc2)CC1)c1nc(-c2ccc(Cl)c(O)c2)c(-c2ccncc2)[nH]1`, for which the growth inhibition in assay [1] was 83% (active); in assay [4], 100% (active). For the same molecule, the figures for the inhibition in [2] and in assay [3] were 36% and -6%, respectively. In addition, the result in [8], in [6] and in assay [7] was inactive.

Consider `CN(C)CCN(C)Cc1ccc(-c2ccc3c(Nc4ccc(Cl)cc4F)ccnc3c2)o1`, for which the growth inhibition in assay [1] was 76% (active); in assay [4], 100% (active). Besides, the inhibition in assay [2] was 20%; in assay [3], 1%. Besides, the result in assay [8], in assay [6] and in [7] was inactive.

Values taken from PubChem BioAssay.
